# Measurements from PubChem BioAssay (NCI).
# This is part of a sample that, as a whole, favours compounds with a hit. Of some 83,000 tested, about 20% had one in any assay.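 Compound tested at a single concentration for 48 hours in 96-well plates; a percent growth value below 10 was scored as active.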 Calls of active or inactive are those of the source.
# Test system: MDA-MB-468 breast
# Assay: NCI-60 one-dose screen, 48 h (100 = growth as untreated, 0 = no growth, -100 = all killed)
# Conditions: 10 µM unless noted
row,Structure (SMILES),growth
1,Nc1cc(C(=O)N/N=C\c2ccc(OC(F)F)c(OC3CCCC3)c2)nn1CC(O)c1ccccc1 (stereo not given),106% (inactive)
2,COc1ccc([C@H]2c3[nH]c4ccccc4c3C[C@@H]3C(=O)N(C4CCN(Cc5ccccc5)CC4)CC(=O)N23)c(OC)c1,63.4% (inactive)
3,C=CCNc1ccc2c3c(cccc13)C(=O)N(N1C(=O)c3cccc4cccc(c34)C1=O)C2=O,101% (inactive)
4,COc1cc2c(c(OC)c1OC)C(=O)/C(=C/c1cc(C)c(O)c(C)c1)S2,5.19% (active)
5,Clc1ccc(CNc2c3ccccc3nc3ccccc23)cc1,29.6% (inactive)
6,CC(C)(C)Nc1nc2c(OCCc3ccccc3)cccn2c1-c1ccc([N+](=O)[O-])cc1,-19.5% (active)
7,S=C(Cc1ccc(-c2ccccc2)cc1)N1CCOCC1,90.8% (inactive)
8,CN1c2ccccc2Sc2cc(/C=N/Nc3ccnc4cc(Cl)ccc34)ccc21,52.7% (inactive)
9,O=C(/C=C/C=C/c1ccc2c(c1)OCO2)N/N=C\c1ccc(O)cc1O,-2.83% (active)
10,Cc1nn(-c2ccc(-c3ccc(OC(F)(F)F)cc3)cc2)c2nc(Cc3ccccc3)nc(N)c12,46% (inactive)
11,CCOC(=O)c1cc2c(n1Cc1cc(OC)cc(OC)c1)-c1oncc1CC2,-14.1% (active)
12,COc1ccc(-c2nnc(COc3ccc(NC(=O)Nc4cc(C(F)(F)F)cc(C(F)(F)F)c4)cc3F)o2)cc1,-9.21% (active)
13,Nc1nc2c(s1)CCc1cn(S(=O)(=O)c3ccccc3)cc1-2,83.2% (inactive)
14,COc1ccc(-c2cc(-c3cccnc3)nc3sc4c(Cl)nnnc4c23)cc1OC,80.1% (inactive)
15,Cc1c2c(nn1C(=O)c1nn(-c3ccc(Cl)cc3)cc1O)-c1ccccc1CC2,13.9% (inactive)
16,C=CCC(OC(C)=O)c1ccc(C(C)C)cc1 (stereo not given),105% (inactive)
17,CCc1nnc(NC(=O)c2cc(-c3ccc(Cl)cc3Cl)oc2C)s1,94% (inactive)
18,C[C@]12CC[C@@H]3c4ccc(O)c([N+](=O)[O-])c4CC[C@H]3[C@@H]1CCC2=O,71% (inactive)
19,COc1ccc2nc3cc(Cl)ccc3c(N)c2c1,-88.9% (active)
20,COc1ccc(/C=N\NC(=O)c2ccc3nc(-c4ccc(Cl)cc4)[nH]c3c2)cc1,24.2% (inactive)

row,Structure (SMILES),growth
1,COc1cc(/C=C/c2nnc(-c3cc(-c4ccccc4)n[nH]3)o2)cc(OC)c1OC,101% (inactive)
2,C#CCOc1ccc2ncnc(Nc3cccc(CNC(=O)CCl)c3)c2c1,-3.41% [8.25 µM] (active)
3,CCOC(=O)c1ccc2c(c1)[n+](=O)c(C(C)=O)c(C(F)(F)F)n2[O-],-37% (active)
4,O=C(Nc1ccc(Cl)cc1)Oc1c(Cl)c(Cl)c(Cl)c(Cl)c1Cl,106% (inactive)
5,CN(C)CCN=c1nc2c(c(N)n1-c1ccccc1)c(=S)n(-c1ccccc1)c(=S)n2-c1ccccc1,-34.6% (active)
6,Cc1ccc(-n2c(/C=C3\C(=O)Nc4ccccc43)ccc2CO)cc1,45.1% (inactive)
7,O=C1c2cccnc2C(=O)c2nc3cc(N4CCN(C5CC5)CC4)ccc3nc21,-22% (active)
8,[O-][n+]1ccccc1CCN(O)CCc1cccc[n+]1[O-],110% (inactive)
9,O=C(O)c1ccc2cccnc2c1O,-31.1% (active)
10,CO[C@H]1CC(=O)n2c3ccccc3c3c4c(c5c6ccccc6n1c5c32)C(=O)NC4=O,34.2% (inactive)
11,Nc1nc(N)c2c(n1)NC(c1ccc(C(F)(F)F)cc1)CC(c1ccc(Nc3nc(NCCO)nc(Nc4ccc(Cl)cc4)n3)cc1)=N2 (stereo not given),-84.7% (active)
12,O=S(=O)(O)C(Nc1ccccc1)c1ccccc1 (stereo not given),92.7% (inactive)
13,Cc1c(C(=O)OCCO)cc(-c2ccc(Cl)cc2)n1-c1ccc(Cl)cc1Cl,56.5% (inactive)
14,COc1cc(-c2cc(/C=C3\C(=O)Nc4ccc(Cl)cc43)[nH]n2)cc(OC)c1OC,67.7% (inactive)
15,O=C1/C(=C\c2ccc[nH]2)c2ccccc2N1c1ccccc1,0.806% (active)
16,C=C(C)[C@@H]1CC[C@]2(C(=O)N3CCN(C)CC3)CC[C@]3(C)[C@H](CC[C@@H]4[C@@]5(C)CC(CCCNC(C)=O)(CCCNC(C)=O)[C@H](OC(C)=O)C(C)(C)[C@@H]5CC[C@]43C)[C@@H]12,99.2% (inactive)
17,CCNC(=O)Oc1ccc(/C(=C(\C)c2ccccc2)c2ccc(OCCN3CCCCC3)cc2)cc1,76.6% (inactive)
18,O=C(Nc1ccc(OS(=O)(=O)c2ccc(F)cc2)cc1)C1CCCCCC1,102% (inactive)
19,O=C(CCCCCCNC(=O)C(O)(O)C(F)(F)F)Nc1ccc(Cl)cc1,16.9% (inactive)
20,Clc1ccc(-c2nc(Br)cn3ccnc23)cc1,78.9% (inactive)
